Results filed as inconclusive are left out. A call without a number means that no potency is given here. The source made the active and inactive calls. Calls come from the whole dose curve; as a rule, active = well fitted curve in the direction sought with a large enough effect; inconclusive = small, poorly fitted or top-dose-only effect, or another doubt; inactive = no such curve, though single readings can be large; an effect the other way counts as inactive or inconclusive.
Potency is the fitted concentration of half-maximal effect.

One assay deals with Rap guanine nucleotide exchange factor 3 (Homo sapiens) (UniProt O95398). The assay can be described thus: Confirmatory qHTS for antagonist of cAMP-regulated guanine nucleotide exchange factor 3 (EPAC1) (AID 1645880). Note: nearly all actives have a fitted effect of over 55% in size. The conditions noted are these: EPAC1 Rap1B-BODIPY-GDP exchange, fluorescence; series mostly up to 115 µM. The essentials: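 Nucleotide exchange uses 100 nM EPAC1, 250 nM RAP1B-BODIPY-GDP and 50 uM GDP, with compounds in a concentration-titration series. After 5 min at room temperature, fluorescence (480 nm ex/540 nm em) is read every 5 min for 30 min. Data are normalized to control ATA and DMSO.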
Chain of Rap guanine nucleotide exchange factor 3 (Homo sapiens) (O95398 whole entry, looked up): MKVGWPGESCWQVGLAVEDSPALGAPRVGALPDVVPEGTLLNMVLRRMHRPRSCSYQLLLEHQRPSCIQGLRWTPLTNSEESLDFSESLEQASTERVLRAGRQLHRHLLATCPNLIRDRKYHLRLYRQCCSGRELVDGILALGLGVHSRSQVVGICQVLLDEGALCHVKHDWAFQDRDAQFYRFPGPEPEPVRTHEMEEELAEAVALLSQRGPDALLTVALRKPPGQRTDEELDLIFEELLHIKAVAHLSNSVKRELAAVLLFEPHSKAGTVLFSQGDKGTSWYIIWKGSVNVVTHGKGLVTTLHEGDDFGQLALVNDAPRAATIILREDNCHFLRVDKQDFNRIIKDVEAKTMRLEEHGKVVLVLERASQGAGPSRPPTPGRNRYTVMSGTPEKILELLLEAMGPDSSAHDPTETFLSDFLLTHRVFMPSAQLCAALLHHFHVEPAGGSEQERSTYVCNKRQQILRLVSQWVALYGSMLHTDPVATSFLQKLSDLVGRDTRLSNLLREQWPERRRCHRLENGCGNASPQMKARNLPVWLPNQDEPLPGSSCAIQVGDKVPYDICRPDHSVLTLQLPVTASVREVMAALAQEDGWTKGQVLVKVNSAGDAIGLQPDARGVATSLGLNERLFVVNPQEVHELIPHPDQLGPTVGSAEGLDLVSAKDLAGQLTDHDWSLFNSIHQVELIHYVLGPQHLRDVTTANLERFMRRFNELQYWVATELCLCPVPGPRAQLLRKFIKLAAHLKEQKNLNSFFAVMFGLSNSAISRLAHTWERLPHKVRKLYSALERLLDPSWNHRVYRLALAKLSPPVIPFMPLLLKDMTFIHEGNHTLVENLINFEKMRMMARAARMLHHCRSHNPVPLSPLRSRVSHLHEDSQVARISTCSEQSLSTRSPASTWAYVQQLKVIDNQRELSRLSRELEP
`CCOC(=O)[C@]12Cc3cc(C)ccc3[C@H]1N(C1CCCCC1)C(=O)c1ccccc12`: the Potency entry is “inactive”.
The same measure, in the same setting: then `Cc1c(NS(=O)(=O)c2ccccc2)ccc([N+](=O)[O-])c1Cl`, with “inactive”.
Turning to `CCCSc1nc2ccccc2c(=O)n1-c1ccccc1OC`, the Potency entry is “inactive”.
Regarding `CC(Cc1ccc(O)cc1)NCC(O)c1ccc(O)c(O)c1` (stereo not drawn), the Potency was 22.4 µM (active).
The same measure, in the same setting: then `Cc1c2cnn(CC(=O)N3CCC4(CC3)OCCO4)c(=O)c2c(C)n1Cc1ccc(F)cc1`, with “inactive”.
The same measure, in the same setting: with `CCOC(=O)[C@]12Cc3cc(C)ccc3[C@H]1N(Cc1ccccc1)C(=O)c1ccccc12` the entry was “inactive”; with `CCN(CC)c1ccc(N=Cc2c(O)n(CCC3=CCCCC3)c(=O)[nH]c2=O)cc1`, 75.7 µM (active); with `O=c1[nH]c(O)c(C=Nc2ccccc2Sc2ccccc2)c(=O)[nH]1`, “inactive”.
Still for that read-out and setting: with `COc1ccc(C(SCC(NC(=O)OCc2ccccc2)C(=O)O)c2ccc(OC)cc2)cc1` (stereo not drawn) the entry was “inactive”; with `CCOC(=O)[C@]12Cc3ccsc3[C@H]1N(Cc1ccccc1)C(=O)c1ccccc12`, “inactive”.
For the compound `O=C1NC(=O)N(c2cccc(Cl)c2)C(=O)/C1=C\c1ccc(Sc2nc3ccccc3[nH]2)o1`, the Potency was 28.2 µM (active).
For the compound `CCN1C(=O)C(=C/C=C/c2ccco2)C(=O)N(CC)C1=S`, the Potency entry is “inactive”.
In the case of `COC(=O)C1=C(c2cc3ccccc3s2)C[C@@H]2CC[C@H]1N2C(=O)NC1CC1`, the Potency entry was “inactive”.
Take `Cc1cc(/C=C2\C(=O)NC(=O)N(c3ccc(Cl)cc3)C2=O)c(C)n1-c1sc2c(c1C#N)CCCC2`: the Potency was 11.2 µM (active).
Still for that read-out and setting: with `COc1cccc(-n2c(/C=C/c3ccc(O)c(O)c3)nc3ccccc3c2=O)c1` the figure was 31.6 µM (active); with `N#CC(C#N)=NNc1ccc(S(N)(=O)=O)cc1`, 44.7 µM (active).
In the case of `Cc1ccc(N2C(=O)NC(=O)/C(=C\c3cc(C)n(-c4sc5c(c4C#N)CCCC5)c3C)C2=O)cc1`, the Potency was 16.9 µM (active).
Turning to `Cc1ccc(N2C(=O)NC(=O)/C(=C\C=C\c3ccco3)C2=O)cc1`, the Potency was 42.6 µM (active).
Regarding `Cc1ccc(CN2CCCN(Cc3ccccc3C)S2(=O)=O)cc1`, the Potency entry is “inactive”.
For the compound `O=C1NC(=S)N(c2ccccc2)C(=O)/C1=C/c1ccco1`, the Potency was 9.53 µM (active).
Regarding `Cc1cc(OC(C)C(=O)N[C@H](C(=O)O)c2ccccc2)c2c3c(c(=O)oc2c1)CCC3` (stereo partly drawn), the Potency result was “inactive”.
In the case of `CCOC(=O)[C@]12Cc3cc(OC)ccc3[C@H]1N(Cc1ccccc1)C(=O)c1cc(F)c(F)cc12`, the Potency result was “inactive”.
On to `COC(=O)c1cn(Cc2ccc(F)cc2)c2ccccc12`, for which the Potency result is “inactive”.
On the same count and under the same terms, with `CCCCn1c(NS(=O)(=O)c2ccc(C)cc2)c(C(=O)OCC)c2nc3ccccc3nc21` the figure was 75.7 µM (active); with `O=C1NC(=O)N(Cc2ccccc2)C(=O)/C1=C/C=C/c1ccco1`, 44.7 µM (active).
In the case of `O=C(O)CC1OCC=C2CN3CCC45C6=CC(=O)C(=O)C([N+](=O)[O-])=C6NC4C1C2CC35` (stereo not drawn), the Potency entry is “inactive”.
The same measure, in the same setting: then `COc1ccc(-n2c(O)c(/C=C3\C=Nc4ccc(Br)cc43)c(=O)[nH]c2=O)c(OC)c1`, with 37.9 µM (active); and `Cc1ccc(C)c(Cn2c(C(=O)O)c(C=O)c3ccccc32)c1`, with “inactive”.
For the compound `O=C1NCN(c2ccccc2)C12CCN(C(c1cc3ccccc3o1)c1nnnn1C1CCCC1)CC2` (stereo not drawn), the Potency entry is “inactive”.
On to `CCCNC(=O)N1[C@H]2CC[C@@H]1C(C(=O)OC)=C(c1ccc(F)cc1OCc1ccccc1)C2`, for which the Potency result is “inactive”.
Same read-out and setting: then `Nc1c(C(=O)Nc2ccc(Br)cc2F)sc2nc3c(cc12)N1CCC3CC1`, with “inactive”; and `CCOC(=O)c1cc(CC)sc1/N=C/c1c(O)[nH]c(=S)[nH]c1=O`, with “inactive”.
On the same count and under the same terms, then `CCOC(=O)[C@]12Cc3cc(Cl)ccc3[C@H]1N(C1CCCCC1)C(=O)c1ccccc12`, with “inactive”; and `CCOC(=O)[C@]12Cc3ccccc3[C@H]1N(C1CCCCC1)C(=O)c1cc(OC)ccc12`, with “inactive”; and `CCOC(=O)[C@]12Cc3ccc(C)cc3[C@H]1N(C1CCCCC1)C(=O)c1cc(OC)ccc12`, with “inactive”.
As to `COC(=O)c1cn(C(=O)c2cccc3ccccc23)c2ccccc12`, the Potency entry was “inactive”.
On to `COCCCn1c(N)c(C(=O)NCCC(C)C)c2nc3ccccc3nc21`, for which the Potency is 56.2 µM (active).
As to `Oc1c(Cl)cccc1Cc1cc(Cl)cc(Cl)c1O`, the Potency was 19 µM (active).
Consider `CN(C)CC(C(=O)Cc1ccccc1)c1ccccc1` (stereo not drawn), for which the Potency result was “inactive”.

The target is the same in a further assay. In words: Confirmatory qHTS for agonist of cAMP-regulated guanine nucleotide exchange factor 3 (EPAC1) (AID 1645881). Note: nearly all actives have a fitted effect of over 75% in size. As to conditions: EPAC1 Rap1B BODIPY-GDP exchange fluorescence; series mostly up to 154 µM.
Turning to `CCOC(=O)[C@]12Cc3cc(C)ccc3[C@H]1N(C1CCCCC1)C(=O)c1ccccc12`, the Potency entry was “inactive”.
As for `Cc1c(NS(=O)(=O)c2ccccc2)ccc([N+](=O)[O-])c1Cl`, the Potency entry is “inactive”.
Turning to `CCCSc1nc2ccccc2c(=O)n1-c1ccccc1OC`, the Potency result was “inactive”.
Same read-out and setting: with `CC(Cc1ccc(O)cc1)NCC(O)c1ccc(O)c(O)c1` (stereo not drawn) the entry was “inactive”; with `Cc1c2cnn(CC(=O)N3CCC4(CC3)OCCO4)c(=O)c2c(C)n1Cc1ccc(F)cc1`, “inactive”; with `CCOC(=O)[C@]12Cc3cc(C)ccc3[C@H]1N(Cc1ccccc1)C(=O)c1ccccc12`, “inactive”.
In the case of `CCN(CC)c1ccc(N=Cc2c(O)n(CCC3=CCCCC3)c(=O)[nH]c2=O)cc1`, the Potency entry was “inactive”.
`O=c1[nH]c(O)c(C=Nc2ccccc2Sc2ccccc2)c(=O)[nH]1`: the Potency result was “inactive”.
For `COc1ccc(C(SCC(NC(=O)OCc2ccccc2)C(=O)O)c2ccc(OC)cc2)cc1` (stereo not drawn), the Potency result was “inactive”.
For the compound `CCOC(=O)[C@]12Cc3ccsc3[C@H]1N(Cc1ccccc1)C(=O)c1ccccc12`, the Potency result was “inactive”.
The same measure, in the same setting: then `O=C1NC(=O)N(c2cccc(Cl)c2)C(=O)/C1=C\c1ccc(Sc2nc3ccccc3[nH]2)o1`, with “inactive”.
For the compound `CCN1C(=O)C(=C/C=C/c2ccco2)C(=O)N(CC)C1=S`, the Potency result was “inactive”.
As to `COC(=O)C1=C(c2cc3ccccc3s2)C[C@@H]2CC[C@H]1N2C(=O)NC1CC1`, the Potency result is “inactive”.
Regarding `Cc1cc(/C=C2\C(=O)NC(=O)N(c3ccc(Cl)cc3)C2=O)c(C)n1-c1sc2c(c1C#N)CCCC2`, the Potency entry is “inactive”.
Turning to `COc1cccc(-n2c(/C=C/c3ccc(O)c(O)c3)nc3ccccc3c2=O)c1`, the Potency result was “inactive”.
In the case of `N#CC(C#N)=NNc1ccc(S(N)(=O)=O)cc1`, the Potency result was “inactive”.
For the compound `Cc1ccc(N2C(=O)NC(=O)/C(=C\c3cc(C)n(-c4sc5c(c4C#N)CCCC5)c3C)C2=O)cc1`, the Potency entry is “inactive”.
Consider `Cc1ccc(N2C(=O)NC(=O)/C(=C\C=C\c3ccco3)C2=O)cc1`, for which the Potency entry was “inactive”.
As to `Cc1ccc(CN2CCCN(Cc3ccccc3C)S2(=O)=O)cc1`, the Potency result is “inactive”.
For `O=C1NC(=S)N(c2ccccc2)C(=O)/C1=C/c1ccco1`, the Potency result is “inactive”.
Consider `Cc1cc(OC(C)C(=O)N[C@H](C(=O)O)c2ccccc2)c2c3c(c(=O)oc2c1)CCC3` (stereo partly drawn), for which the Potency entry is “inactive”.
In the case of `CCOC(=O)[C@]12Cc3cc(OC)ccc3[C@H]1N(Cc1ccccc1)C(=O)c1cc(F)c(F)cc12`, the Potency result is “inactive”.
Take `COC(=O)c1cn(Cc2ccc(F)cc2)c2ccccc12`: the Potency result was “inactive”.
Take `CCCCn1c(NS(=O)(=O)c2ccc(C)cc2)c(C(=O)OCC)c2nc3ccccc3nc21`: the Potency entry was “inactive”.
On to `O=C1NC(=O)N(Cc2ccccc2)C(=O)/C1=C/C=C/c1ccco1`, for which the Potency result is “inactive”.
Regarding `O=C(O)CC1OCC=C2CN3CCC45C6=CC(=O)C(=O)C([N+](=O)[O-])=C6NC4C1C2CC35` (stereo not drawn), the Potency entry was “inactive”.
Still for that read-out and setting: then `COc1ccc(-n2c(O)c(/C=C3\C=Nc4ccc(Br)cc43)c(=O)[nH]c2=O)c(OC)c1`, with “inactive”; and `Cc1ccc(C)c(Cn2c(C(=O)O)c(C=O)c3ccccc32)c1`, with “inactive”.
`O=C1NCN(c2ccccc2)C12CCN(C(c1cc3ccccc3o1)c1nnnn1C1CCCC1)CC2` (stereo not drawn): the Potency entry was “inactive”.
With `CCCNC(=O)N1[C@H]2CC[C@@H]1C(C(=O)OC)=C(c1ccc(F)cc1OCc1ccccc1)C2`, the Potency entry is “inactive”.
Still for that read-out and setting: then `Nc1c(C(=O)Nc2ccc(Br)cc2F)sc2nc3c(cc12)N1CCC3CC1`, with “inactive”; and `CCOC(=O)c1cc(CC)sc1/N=C/c1c(O)[nH]c(=S)[nH]c1=O`, with 100 µM (active); and `CCOC(=O)[C@]12Cc3cc(Cl)ccc3[C@H]1N(C1CCCCC1)C(=O)c1ccccc12`, with “inactive”.
On to `CCOC(=O)[C@]12Cc3ccccc3[C@H]1N(C1CCCCC1)C(=O)c1cc(OC)ccc12`, for which the Potency result is “inactive”.
The same measure, in the same setting: then `CCOC(=O)[C@]12Cc3ccc(C)cc3[C@H]1N(C1CCCCC1)C(=O)c1cc(OC)ccc12`, with “inactive”.
Take `COC(=O)c1cn(C(=O)c2cccc3ccccc23)c2ccccc12`: the Potency result is “inactive”.
`COCCCn1c(N)c(C(=O)NCCC(C)C)c2nc3ccccc3nc21`: the Potency result is “inactive”.
As to `Oc1c(Cl)cccc1Cc1cc(Cl)cc(Cl)c1O`, the Potency result was “inactive”.
Same read-out and setting: with `CN(C)CC(C(=O)Cc1ccccc1)c1ccccc1` (stereo not drawn) the entry was “inactive”.

The values are drawn from PubChem BioAssay (NCATS).
